Screening data as filed in PubChem.
Compounds with a hit are over-represented: about 19% of the library has one in this group of screens.
HepG2 tox = qHTS for Inhibitors of TGF-b: Cytotox Counterscreen; 0.76% of 410,000 active; AID 588856, 2011; Potency, µM (titrated, usually from 46.1 µM), inactives show at the highest dose activity change, negative = cytotoxicity, actives largely listed as cytotoxic; HepG2 CAGA-GFP viability, ATP luminescence, 18 h; also: potency is read from the fitted curve at half-maximal effect
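CellTiter-Glo luminescence gave cytotoxicity after 18 hours at 37 degrees C. The cells were HepG2 CAGA-GFP in 1% FBS DMEM, stimulated with 500 pg/mL TGF-beta after compound addition. %Activity was normalised to no-cell wells (complete cell-killing) and DMSO (no toxicity), and curves were fitted and classified.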
ASM inhibitor = Inhibitors of Secretory Acid Sphingomyelinase (S-ASM): qHTS; Potency, µM (top dose mostly 57.5 µM), for inactives: at the highest dose activity change, negative = inhibition, most hits filed as inhibitors; placental ASM, HMU-PC fluorogenic substrate, 60 min; AID 504937, 2011; 0.006% of 340,000 active; Sphingomyelin phosphodiesterase (Homo sapiens), P17405; also: potency is read from the fitted curve at half-maximal effect
Target sequence (P17405 47-631 limits assumed): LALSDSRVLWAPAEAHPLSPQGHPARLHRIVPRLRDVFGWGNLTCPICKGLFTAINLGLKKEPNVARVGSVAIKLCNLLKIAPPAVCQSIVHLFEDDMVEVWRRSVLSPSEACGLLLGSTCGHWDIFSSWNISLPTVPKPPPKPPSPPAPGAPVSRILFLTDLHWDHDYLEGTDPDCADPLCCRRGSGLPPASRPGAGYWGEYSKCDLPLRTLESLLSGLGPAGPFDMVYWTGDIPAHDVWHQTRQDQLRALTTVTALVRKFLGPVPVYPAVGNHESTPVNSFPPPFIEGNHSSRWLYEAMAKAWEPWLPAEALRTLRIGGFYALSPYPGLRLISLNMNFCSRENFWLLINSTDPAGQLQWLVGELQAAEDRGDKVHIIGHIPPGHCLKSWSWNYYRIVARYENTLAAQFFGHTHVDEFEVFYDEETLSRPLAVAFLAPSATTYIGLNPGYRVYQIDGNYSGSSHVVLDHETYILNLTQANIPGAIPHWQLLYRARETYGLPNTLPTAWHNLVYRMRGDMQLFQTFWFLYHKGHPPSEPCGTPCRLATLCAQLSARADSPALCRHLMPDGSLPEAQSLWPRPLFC
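qHTS format. ASM enzyme prepared from human placenta hydrolyses the fluorogenic substrate HMU-PC0 (9 uM final) over 60 min at 37 °C after a 10 min compound preincubation.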
DT40 TDP1 no CPT = qHTS for Inhibitors of human tyrosyl-DNA phosphodiesterase 1 (TDP1): qHTS in cells in absence of CPT | DT40 Tdp1-/- hTDP1 cells, no CPT, ATP luminescence, 48 h | Potency, µM (top dose mostly 46.2 µM), inactives show at the highest dose activity change, negative = growth inhibition, actives largely listed as inhibitors | 15% of 420,000 active; also: potency is read from the fitted curve at half-maximal effect; % is scaled to controls: 0 for no effect and ±100 for the full control effect; nearly all actives have a fitted effect of over 55% in size
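Readout: luminescence from CellTiter-Glo after 30 min in the dark at RT. Cells: DT40 Tdp1-/- with stable hTDP1, 400/well. Exposure: compounds alone, ≥48 hr, 37 °C.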
IL-1B inflam inh = qHTS for Inhibitors of Inflammasome Signaling: IL-1-beta AlphaLISA Primary Screen. THP-1 LPS/ATP IL-1B secretion, AlphaLISA, 16 h; stronger effect = lower value. activity change, % at 57.5 µM. 4.7% of 360,000 active. AID 743279, 2014; in the data active = activity change below about -50%; inconclusive = mostly about -30% to -49%; also: % is scaled to controls: 0 for no effect and ±100 for the full control effect
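Secreted IL-1B measured by AlphaLISA bead assay after 16 h compound exposure of THP-1 cells; compounds (final up to 57.5 uM) added 1 h before LPS (250 ng/mL) and ATP (1.25 mM) stimulation; lower signal means less secretion.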
DT40 TDP1 CPT = qHTS for Inhibitors of human tyrosyl-DNA phosphodiesterase 1 (TDP1): qHTS in cells in presence of CPT | chicken DT40 Tdp1-/-;hTDP1 cells + 20 nM CPT, ATP luminescence, 48 h | Potency, µM (titrated, usually from 46.2 µM), for the others: top-dose activity change, negative = growth inhibition, actives largely listed as inhibitors | 12% of 420,000 active | AID 686979, 2013; also: potency is read from the fitted curve at half-maximal effect; % is scaled to controls: 0 for no effect and ±100 for the full control effect; nearly all actives have a fitted effect of over 55% in size
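Chicken DT40 Tdp1-/- cells complemented with human TDP1, 400 cells/well, exposed to compounds plus 20 nM camptothecin for at least 48 h at 37 C; viability read as ATP content by CellTiter-Glo luminescence.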
TGFb inhibitor = qHTS for Inhibitors of TGF-b; HepG2 CAGA-GFP TGF-b/SMAD3 reporter, GFP fluorescence, 18 h; TGF-beta stimulated, 500 pg/mL final; Potency, µM (top dose mostly 46.1 µM), for inactives: at the top dose activity, negative = inhibition, usual class: inhibitors; 1.2% of 410,000 active; AID 588855, 2011; also: potency is read from the fitted curve at half-maximal effect; % is scaled to controls: 0 for no effect and ±100 for the full control effect; nearly all actives have a fitted effect of over 65% in size
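Smad-responsive CAGA-GFP expression was quantified in HEPG2 cells exposed to compounds and 500 pg/mL final TGF-beta for 18 h at 37 degrees C; unstimulated wells defined full inhibition.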
Numbers without * were called inactive; i = inactive; ? = inconclusive; / = no result shown. Unless noted, calls follow the shape of the dose curve; as a rule, active = well fitted curve in the direction sought with a large enough effect; inconclusive = small, poorly fitted or top-dose-only effect, or another doubt; inactive = no such curve, though single readings can be large; an effect the other way counts as inactive or inconclusive.

SMILES | HepG2 tox | ASM inhibitor | DT40 TDP1 no CPT | IL-1B inflam inh | DT40 TDP1 CPT | TGFb inhibitor
Cc1ccc(C(C(=O)NC2CCCCC2)N(C(=O)Cc2c[nH]c3ccccc23)c2ccccc2C)o1 (centres undefined) | -1% | 3% | 21µM* | 21 | 26µM* | 4%
Cc1ccccc1S(=O)Cc1ccc(C(=O)NC2CC2)o1 (centres undefined) | 5% | 0% | 0% | -9 | 3% | -2%
CC1CN(C(C)C)C(=S)NC1=O (centres undefined) | 14% | 4% | -7% | 14 | 6% | -9%
S=c1[nH]nc(-c2ccc(Br)cc2)n1-c1ccc2c(c1)OCCO2 | 13% | 1% | 18µM* | 44 | ? | -1%
CC(C)Cn1c(=O)c(C(=O)NCc2ccc3c(c2)OCO3)c(O)c2ccccc21 | 12% | -1% | ? | 34 | 23µM* | -15%
CCn1c(=O)cc(OCC(=O)N2CCCCCC2)c2ccccc21 | -8% | -2% | 18% | -2 | -5% | -20%
CCOC(=O)c1sc2nc(C)cc(C)c2c1N | -16% | i | -12% | 0 | 0% | 0%
CCC(=O)N1CCc2cc(Br)cc(S(=O)(=O)NCc3cccc(OC)c3)c21 | -5% | / | -24% | / | -1% | -1%
CCS(=O)(=O)CCSc1nc2ccccc2o1 | 2% | 0% | -3% | 4 | 0% | 9%
Cc1ccc(C(C)C)c(OCC(=O)Nc2ccc(C(=O)OC3CCCCC3)cc2)c1 | -8% | / | ? | / | ? | -3%
COCCn1ccc2c(OCC(=O)Nc3ccccc3OC)cccc2c1=O | -10% | -2% | 21µM* | ? | 18µM* | -3%
Cc1cccc(NC(=O)CN2C(=O)c3cccnc3Oc3ccc(Cl)cc32)c1C | -4% | / | 21µM* | / | -98% | -23%
COc1ccccc1N1CCN(C(=O)c2sc3nc(-c4ccc(F)cc4)cn3c2C)CC1 | -16% | ? | 16µM* | ? | 23µM* | -30%
COc1ccc(-c2onc(C)c2-c2ccccc2)c(O)c1 | -30% | -1% | 18µM* | -1 | ? | -19%
CSc1ccc(/C=N/n2c(C3CCCCC3)n[nH]c2=S)cc1 | -42% | -4% | ? | -62* | ? | -11%
CC1CC/C(=C\c2ccc3c(c2)OCO3)C(=O)/C1=C/c1ccc2c(c1)OCO2 (centres undefined) | 6% | -7% | ? | -55* | ? | -28%
O=[N+]([O-])c1cccc(/C=N/Nc2nc(NCc3ccccc3)nc(N3CCOCC3)n2)c1O | -48% | ? | ? | 180 | 13µM* | ?
CCOC(=O)c1ccc(NC(=O)CSc2nccn2-c2cc(C)cc(C)c2)cc1 | -25% | / | 18µM* | / | 23µM* | -28%
O=C(Nc1ccccc1)Nc1n[nH]c2nnc(-c3ccccc3)c(-c3ccccc3)c12 | -51% | -12% | 16µM* | -11 | ? | ?
Cc1ccccc1-c1ccc(C(=O)Nc2cccc(F)c2)o1 | -22% | -8% | 21µM* | ? | ? | -29%
Cc1ccc2c(c1)N(CC(=O)Nc1c(C)cccc1C)C(=O)c1cccnc1O2 | 1% | -4% | 16% | 0 | -6% | 16%
Cc1ccc(C(=O)N2CCN(c3ccc([N+](=O)[O-])c(NCc4ccco4)c3)CC2)cc1 | -2% | -28% | 16µM* | -26 | ? | ?
CC(c1nnc(SCC(=O)Nc2cc([N+](=O)[O-])ccc2F)n1Cc1ccccc1)N(C)C (centres undefined) | -6% | -4% | -26% | -1 | -27% | -5%
CCOc1ccccc1NC(=O)COc1cccc2c(=O)n(CCOC)ccc12 | 3% | / | 13µM* | / | 12µM* | -1%
Cc1ccc(SCCC(=O)Nc2ccccc2Br)cc1 | 3% | -2% | -9% | 13 | 7% | 1%
SMILES | HepG2 tox | ASM inhibitor | DT40 TDP1 no CPT | IL-1B inflam inh | DT40 TDP1 CPT | TGFb inhibitor
O=C1/C(=C\c2ccco2)SC(=S)N1c1ccc(O)cc1 | -4% | -8% | -14% | -19 | 5% | -6%
Fc1ccc2[nH]c3c(N4CCN(c5ccccc5)CC4)ncnc3c2c1 | -35% | -18% | 4.6µM* | -55* | 5.2µM* | ?
Cc1csc(NC(=O)C2COc3ccccc3O2)n1 (centres undefined) | -10% | 3% | -20% | 16 | ? | 0%
CC(C)c1ccc(OCc2nnc(SCC(=O)N3CCCCC3)o2)cc1 | -13% | -3% | -27% | -7 | -24% | -9%
CCc1cccc(C)c1NC(=O)CN(C)Cc1ccc(Br)cc1 | -3% | 3% | ? | -57* | 21µM* | -9%
O=S(=O)(c1ccccc1)c1nc(-c2ccc(F)cc2)oc1NCc1ccccc1 | 108% | / | ? | / | -19% | 143%
CC12CCC(=O)N1C(C(=O)Nc1nc3ccc(S(C)(=O)=O)cc3s1)CS2 (centres undefined) | 5% | 1% | 21% | -1 | -1% | -1%
CCc1cc(C(=O)OCC(=O)N2CCC(c3ccccc3)=N2)sc1C | 0% | -9% | -11% | -1 | -17% | -7%
COC(=O)c1c(-c2ccsc2)sc2ccc(-c3cc(OC)c(OC)c(OC)c3)cc12 | -24% | -13% | 9.2µM* | 1 | ? | -32%
COc1cccc(Nc2nn3c(=O)c4ccccc4nc3s2)c1 | 4% | 4% | / | / | / | 3%
O=C(OCCSCCOC(=O)C1CC=CCC1)C1CC=CCC1 (centres undefined) | -27% | -2% | 9% | -11 | 9% | 8%
COc1ccc(OCC(O)Cn2c(NCCO)nc3c2c(=O)n(C)c(=O)n3C)cc1 (centres undefined) | -7% | / | 10µM* | / | 9.2µM* | -7%
